The values that follow come from PubChem BioAssay.

Several values for one entry are separate records, joined by “and”; a condition that tells them apart may be missing. Equal entries are not always repeated. Activity calls are given as the source filed them.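 How the source made its calls, unless noted: active means compounds whose cell count with miR-34 switched on is under 0.7 times the count with it off; inactive means the rest.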

Assay [1] in a line: yeast 75Q aggregation reduction – 75Q-TubU reporter (AID 1593). The settings on record: Yeast 75Q polyglutamine aggregation reporter.
Assay [2] can be described thus: blockers of cytochrome c efflux from mitochondria – biochemical, purified mitochondria (AID 1603).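 Further: mouse liver mitochondria challenged with calcium chloride; signal normalized to the plate average as 100%.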 The note with it: stronger effect = lower value.
A short description of assay [3]: polyglutamine aggregate formation blockers (AID 1604). The note with it: polyglutamine-induced protein aggregation inhibition assay; stronger effect = higher value; tested at 2.5 µM.
Assay [4] is described as follows: Wnt pathway potentiators raising nuclear beta-catenin – imaging, WNT3A-conditioned medium, mouse C2C12, NPC library, primary screen (AID 1117326; in the data active means nuclear beta-catenin stimulation mostly above about 4.2%, no sharp cut-off; inactive means mostly below about 10%). The settings on record: stronger effect = higher value.
Assay [5] can be described thus: stimulators of insulin release from INS-1E, primary screen, cell-based, 5 mM glucose, NPC library (AID 1117329;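 active means compound raises insulin release from rat beta cells at 5 mM glucose, no numeric limit stated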). The note with it: rat INS-1E insulin secretion, at 10 µM, stronger effect = higher value.
Assay [6] can be described thus: growth inhibition of GSK3B-pretreated HCT116 cells – cell-based, CellTiter-Glo, 0.2 to 20 µM (AID 1117336;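 active means compounds lowering colon cancer cell viability after pretreatment blocking the GSK3B kinase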). The note with it: HCT116 viability after GSK3B inhibitor, at 20 µM, stronger effect = higher value.
Assay [7] is described as follows: inhibition of endothelial tube formation, primary screen, imaging, VEGF stimulated, CD31 staining, tube area, NPC library (AID 1117340;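 active means compound that reduces growth-factor-driven endothelial tube area in a mixed cell culture, no cutoff stated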). The note with it: VEGF-stimulated ADSC/ECFC co-culture, at 10 µM, stronger effect = higher value.
Assay [8] is described as follows: GLP1 release stimulators, primary, NCI-H716, NPC library (AID 1117341;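 active means compound raises GLP1 secretion from the human gut endocrine cells, with no numeric limit stated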). The note with it: NCI-H716 cells, at 10 µM, stronger effect = higher value.
The nature of assay [9]: HCT116 colon cancer cell growth inhibition, primary screen, CellTiter-Glo luminescence, NPC library (AID 1117342;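 active means compounds that lower survival of HCT116 colon cancer cells in the luminescence readout, no numeric limit stated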). The settings on record: at 20 µM (top of the series).
Assay [10] is described as follows: reduced SW480 viability measured with CellTiter-Glo, NPC library, primary (AID 1117343;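 active means compounds that lower viability of the colon cancer cells in the luminescence readout, with no numeric limit stated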). The note with it: CellTiter-Glo luminescence; at 20 µM (top of the series). On the technique in general: Cellular ATP, detected with luciferase, serves as a proxy for viable cell number.
A short description of assay [11]: NPC library primary testing for decreased DLD-1 cell viability via CellTiter-Glo (AID 1117346;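 active means compounds that lower survival of DLD-1 colon cancer cells in the luminescence readout, no cutoff given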). The settings on record: DLD-1 viability, CellTiter-Glo luminescence; at 20 µM (top of the series).
Assay [12] has as its target 6-phosphogluconate dehydrogenase, decarboxylating (Homo sapiens) (UniProt P52209). As to the kind of experiment: inhibition of human phosphogluconate dehydrogenase – biochemical, recombinant enzyme, NADPH absorbance, primary screen (AID 1159550;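 active means at least 20% inhibition of 6-phosphogluconate dehydrogenase activity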). The note with it: recombinant 6PGD, NADPH absorbance 341 nm; at 10 µM; stronger effect = higher value.
A short description of assay [13]: EMT-state selective cytotoxicity in co-culture – imaging, PC-3E GFP, TEM4-18 mCherry, primary screen (AID 1345086;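 active means compounds killing one labelled cell type while sparing the other, by normalised counts and ratio limits, not self-fluorescent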;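 on all read-outs here: cells exposed to compound for 72 h before imaging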;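 on red/green cell ratio (normalised): normalised mesenchymal count divided by normalised epithelial count so high means epithelial killing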). The note with it: PC-3E GFP / TEM4-18 mCherry co-culture, imaging cell counts, at 1 µM; for red/green cell ratio (normalised): actives lie on both sides.
The test system of assay [14] is Aerobactin synthetase IucA (Klebsiella pneumoniae hvKP1). As to the kind of experiment: IucA enzyme inhibition, primary screen, biochemical, Spectrum library (AID 1346200; call rule not given here;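 further: 100% = wells without compound and 0% = wells lacking enzyme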). The note with it: malachite green pyrophosphate, A620, at 8 µM, stronger effect = lower value.
Assay [15] in a line: viability loss with induced miR-34 in A549 – imaging, A549 dox-inducible miR-34, nuclei and caspase counts, primary screen (AID 1347080). The note with it: A549 miR-34 inducible, Hoechst nuclei count, 48 h.
A short description of assay [16]: MELAS cybrid and Rieske KO viability enhancers – cell-based, MELAS cybrids, Rieske KO mouse fibroblasts, CellTiter-Glo, primary screen (AID 1508586;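 active means mean z-score across replicates of 1.96 or higher in either the MELAS or the Rieske mutant cell line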;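 further: z relative to plate mean and SD of compound and empty wells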). The note with it: low glucose.
The target of assay [17] is NAD(+) hydrolase SARM1 (Homo sapiens) (UniProt Q6SZW1). As to the kind of experiment: blocking NAD cleavage by SARM1 SAM-TIR – cell lysate, NAD-Glo luminescence (AID 1508614;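 active means compound whose remaining NAD level is above about 45 nM, limit read from the data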). The note with it: SAM-TIR HEK293T lysate NADase, at 1 µM, stronger effect = higher value.
Chain of NAD(+) hydrolase SARM1 (Homo sapiens) (Q6SZW1 whole entry, looked up, the tested form may be a part): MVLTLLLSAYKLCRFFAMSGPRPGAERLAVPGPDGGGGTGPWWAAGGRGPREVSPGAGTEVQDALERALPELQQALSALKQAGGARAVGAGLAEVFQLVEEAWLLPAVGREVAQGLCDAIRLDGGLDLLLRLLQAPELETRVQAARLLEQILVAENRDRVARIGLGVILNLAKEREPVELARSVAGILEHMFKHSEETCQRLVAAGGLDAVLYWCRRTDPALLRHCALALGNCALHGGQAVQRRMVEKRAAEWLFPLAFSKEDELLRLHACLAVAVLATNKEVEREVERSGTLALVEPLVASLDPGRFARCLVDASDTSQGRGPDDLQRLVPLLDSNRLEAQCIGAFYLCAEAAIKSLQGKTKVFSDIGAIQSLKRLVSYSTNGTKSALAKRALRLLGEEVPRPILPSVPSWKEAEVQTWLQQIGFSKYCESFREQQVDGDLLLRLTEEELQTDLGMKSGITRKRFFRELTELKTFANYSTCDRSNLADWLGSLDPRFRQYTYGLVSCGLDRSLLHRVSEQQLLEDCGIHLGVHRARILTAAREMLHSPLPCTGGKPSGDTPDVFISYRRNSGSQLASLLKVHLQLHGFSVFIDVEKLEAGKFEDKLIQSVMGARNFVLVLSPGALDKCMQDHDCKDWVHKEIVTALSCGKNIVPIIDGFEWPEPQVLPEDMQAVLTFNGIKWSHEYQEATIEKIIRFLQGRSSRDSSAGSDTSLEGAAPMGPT
The target of assay [18] is Mitogen-activated protein kinase 7 (Homo sapiens) (UniProt Q13164). In words: Gal4-ERK5 driven luciferase induction – cell-based, HTS, primary screen (AID 1508626;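 active means luciferase signal above three times the same-plate solvent-only control wells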;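 further: luciferase driven by Gal4-ERK5 fusion binding five Gal4 sites before minimal TATA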). The settings on record: HeLa Gal4-ERK5 transactivation, 18 h, at 5 µM, stronger effect = higher value.
Chain of Mitogen-activated protein kinase 7 (Homo sapiens) (Q13164 whole entry, looked up, the tested form may be a part): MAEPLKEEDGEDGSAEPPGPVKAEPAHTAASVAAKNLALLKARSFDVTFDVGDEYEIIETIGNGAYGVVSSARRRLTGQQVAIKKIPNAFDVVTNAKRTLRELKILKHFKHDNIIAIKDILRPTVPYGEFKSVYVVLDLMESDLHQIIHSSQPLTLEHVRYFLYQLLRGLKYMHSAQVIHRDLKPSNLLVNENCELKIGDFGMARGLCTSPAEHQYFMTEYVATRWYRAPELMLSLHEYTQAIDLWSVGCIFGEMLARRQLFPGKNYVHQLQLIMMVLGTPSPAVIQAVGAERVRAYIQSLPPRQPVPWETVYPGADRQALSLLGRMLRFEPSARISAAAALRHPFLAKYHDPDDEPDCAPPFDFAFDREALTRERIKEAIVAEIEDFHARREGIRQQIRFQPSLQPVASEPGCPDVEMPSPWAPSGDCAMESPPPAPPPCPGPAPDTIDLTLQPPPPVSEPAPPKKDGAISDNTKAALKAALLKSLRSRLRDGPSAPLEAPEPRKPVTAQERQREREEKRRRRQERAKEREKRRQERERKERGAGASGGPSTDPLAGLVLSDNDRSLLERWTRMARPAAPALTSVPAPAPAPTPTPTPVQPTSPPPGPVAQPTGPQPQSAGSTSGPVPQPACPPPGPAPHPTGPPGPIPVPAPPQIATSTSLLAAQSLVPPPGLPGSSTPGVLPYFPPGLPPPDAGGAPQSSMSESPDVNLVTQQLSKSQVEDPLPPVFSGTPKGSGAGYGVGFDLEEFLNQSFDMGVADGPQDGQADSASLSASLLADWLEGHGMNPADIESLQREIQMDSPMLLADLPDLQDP
Assay [19] in a line: galactose survival enhancers in mitochondrial complex I cybrids – cell-based, galactose medium, ATP luminescence, primary screen (AID 1645843;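 active means z-score of at least 1.8 in each of two replicates, scored against plate mean and spread of sample wells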;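 further: positive z means more ATP and so rescue of galactose-driven cybrid death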). The settings on record: complex I mutant cybrid cells, 72 h, stronger effect = higher value.
Assay [20] is described as follows: P. berghei load reduction in hepatocytes – cell-based, HepG2, luciferase luminescence, HepG2 viability, primary screen (AID 624349; in the data active means parasite load remaining mostly below about 12%, no sharp cut-off; inactive means mostly above about 10%;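 further: 100% = mean of DMSO negative control wells on the same plate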). The settings on record: P. berghei liver stage in HepG2, luciferase luminescence, concentration not given here; parasite load remaining: stronger effect = lower value; viability: measured here: HepG2 viability without parasites.
[21] abbreviates: measured here: epithelial PC-3E GFP cell survival.
Where [22] appears, read: measured here: mesenchymal TEM4-18 mCherry cell survival.
[23] abbreviates: measured here: relative caspase fold change +Dox/-Dox.
Setting [24] is: measured here: total cells with miR-34 induction, stronger effect = lower value.
[25] abbreviates: measured here: total cells without miR-34 induction.

Chain of 6-phosphogluconate dehydrogenase, decarboxylating (Homo sapiens) (P52209 whole entry, looked up): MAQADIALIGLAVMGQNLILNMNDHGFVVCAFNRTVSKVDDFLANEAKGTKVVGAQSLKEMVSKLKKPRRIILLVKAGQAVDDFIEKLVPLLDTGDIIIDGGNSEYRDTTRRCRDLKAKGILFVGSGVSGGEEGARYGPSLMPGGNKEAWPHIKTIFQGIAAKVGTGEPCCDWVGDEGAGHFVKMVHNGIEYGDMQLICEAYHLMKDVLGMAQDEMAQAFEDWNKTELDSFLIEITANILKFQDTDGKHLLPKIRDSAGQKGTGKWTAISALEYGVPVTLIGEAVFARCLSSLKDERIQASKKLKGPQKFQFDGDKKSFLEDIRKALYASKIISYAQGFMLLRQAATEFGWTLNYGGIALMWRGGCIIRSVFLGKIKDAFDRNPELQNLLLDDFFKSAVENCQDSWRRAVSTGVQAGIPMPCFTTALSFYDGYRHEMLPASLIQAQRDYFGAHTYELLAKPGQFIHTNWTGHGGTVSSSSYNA

For orientation: inhibition means the relative decrease from the control value, in per cent. For the compound `NCC(CC(=O)O)c1ccc(Cl)cc1` (configuration not stated), the score in assay [1] turned out to be 1.02. Also, the cytochrome c release ratio in [2] was found to be 0.97. In assay [3], this compound had an inhibition of aggregation of 63.5%. For the same compound, the nuclear beta-catenin stimulation in assay [4] (at 10 µM) is -0.5% (inactive); in [4] (stimulation, at 2 µM) it was 0.7%. In [5], the insulin secretion stimulation was 2.7% (inactive). Besides, in assay [6], the viability decrease was -7.8% (inactive). The tube area decrease in assay [7] was -22.1% (inactive). The GLP1 secretion stimulation in [8] was -2.6% (inactive). Also, the inhibition of viability in [9] is -14.8% (inactive). Further, the viability decrease (inhibition) was -1.8% (inactive) in assay [10] and 7.35% (inactive) in assay [11]. The inhibition in assay [12] was 5.14% (inactive). The red/green cell ratio (normalised) in [13] is 0.69 (inactive). Also, the normalised cell number was 1.3 in [13] (setting [21]) and 0.89 in assay [13] (setting [22]). Also, the activity remaining in assay [14] is 103% (inactive). Further, the fold change in assay [15] (stronger effect = lower value) was 1.01 (inactive) and 0.984 (inactive) and 0.815 (inactive); in [15] (setting [23]), 1.78 and 1.11 and 0.933. The cell count was 7900 and 7930 and 10200 in [15] (setting [24]); 7820 and 8060 and 12600 in assay [15] (setting [25]). For the same compound, the z-score was -0.717 (inactive) in assay [16] (MELAS cybrid survival, CellTiter-Glo 48 h, stronger effect = higher value); -0.464 in assay [16] (Rieske KO mouse fibroblast survival, CellTiter-Glo 72 h); 0.635 (inactive) in [19]. Also, in assay [17], the remaining NAD is 10 nM (inactive). In addition, in [18], the luciferase signal is 56 AU (inactive).
A word on the viability: it is the share of living cells, or the viability signal relative to a control. The compound `NC(=O)c1cc([N+](=O)[O-])cc([N+](=O)[O-])c1` displayed a score in [1] of 1.47. For the same compound, in assay [2], the cytochrome c release ratio stood at 0.54. The inhibition of aggregation in assay [3] stood at 72.4%. Moreover, in [20], the parasite load remaining was 66.1% (inactive) and 34.1% (inactive). Besides, the viability in [20] was 71.7% and 90.1%. The nuclear beta-catenin stimulation in [4] (at 10 µM) was -1.3% (inactive); in assay [4] (stimulation, at 2 µM), -1.6%. Further, the insulin secretion stimulation in assay [5] was 0.7% (inactive). In addition, in assay [6], the viability decrease was 30.5% (inactive). The tube area decrease in [7] is -14.6% (inactive). Further, the GLP1 secretion stimulation in [8] is -0.8% (inactive). The inhibition of viability in assay [9] is 37.6% (inactive). Further, the viability decrease (inhibition) in assay [10] was 67.6% (active); in [11], 6.7% (inactive). Further, the inhibition in assay [12] was 8.1% (inactive). The red/green cell ratio (normalised) in assay [13] is 0.97 (inactive). Moreover, the normalised cell number was determined as 0.99 in assay [13] (setting [21]) and 0.96 in assay [13] (setting [22]). Besides, the activity remaining in assay [14] is 116% (inactive). The fold change in assay [15] (stronger effect = lower value) is 0.831 (inactive); in assay [15] (setting [23]), 2.03. In addition, the cell count in [15] (setting [24]) is 10800; in assay [15] (setting [25]) it was 12900. Further, in [17], the remaining NAD was 10 nM (inactive). Further, the luciferase signal in [18] was 40 AU (inactive).
As for `CC1=C2[C@H]3OC(=O)[C@@H](C)[C@@H]3CC[C@@]2(C)C=CC1=O`, the parasite load remaining in [20] was 92.1% (inactive). In [20], this compound yielded a viability of 72.5%. Moreover, the nuclear beta-catenin stimulation was 0.7% (inactive) in assay [4] (at 10 µM) and 1% in assay [4] (stimulation, at 2 µM). Besides, in assay [5], the insulin secretion stimulation is 0% (inactive). Besides, the viability decrease in assay [6] is 1.65% (inactive). For the same compound, the tube area decrease in assay [7] was 15.6% (inactive). Further, the GLP1 secretion stimulation in [8] was -0.6% (inactive). Moreover, in assay [9], the inhibition of viability is 1.8% (inactive). In addition, the viability decrease (inhibition) in assay [10] is 14.6% (inactive); in assay [11], 3.8% (inactive). The inhibition in assay [12] was 10.8% (inactive). The red/green cell ratio (normalised) in assay [13] was 0.97 (inactive). The normalised cell number in assay [13] (setting [21]) came out at 1.11; in [13] (setting [22]), 1.07. The activity remaining in assay [14] was 93.8% (inactive). For the same compound, the fold change in assay [15] (stronger effect = lower value) was 0.915 (inactive); in assay [15] (setting [23]), 0.797. The cell count in assay [15] (setting [24]) came to 8180; in [15] (setting [25]), 8940. The luciferase signal in assay [18] is 44 AU (inactive).
